The values that follow come from ChEMBL document CHEMBL3988442, “University of Dundee, Small-Polar-MMV Screening Library” (2021).

Hit rate of the full screen: of about 48,000 compounds, about 13,000 (27%) showed an effect of 50% or more. Some of the results follow.

The subject of the experiment is Wolbachia pipientis. Nature of the experiment: Anti-Wolbachia Cell-Based Screen. Set-up: scale not given: in the data most compounds retested in dose-response had high values. Particulars: 5 µM. Type of experiment: functional.
Consider `Cc1cc(N2CCN(c3ccc(=O)[nH]n3)CC2)nc(-c2ccncc2)n1`, for which the “Percent Effect” value stood at 110.1%. The result for `COc1ccnc(N2CCN(C(=O)CCc3cnn(C)c3)CC2)n1` reads 36.6%. Take `CC(=O)N[C@@H]1CN(Cc2nccn2C)C[C@H]1c1ccc(C)cc1`: the “Percent Effect” value is given as -2.996%. In the case of `Cc1cc(C(=O)N2C[C@@H]3COC[C@]3(COCc3cccnc3)C2)no1`, the “Percent Effect” value is on record as -1.047%.

Turning to `COc1cc(NC(=O)C2CC(=O)N(c3cccc(Br)c3)C2)ncn1` (centres undefined), the “Percent Effect” value came to -7.851%. With `Cc1cnc(N2CCCC(c3ccccc3)C2)nc1-c1ncnn1C` (centres undefined), the “Percent Effect” value is recorded as -17.16%. With `Cc1c(C(=O)N(C)C)cccc1N(C)S(C)(=O)=O`, the “Percent Effect” value is 107%. As to `O=C(C[C@@H]1COC[C@H]2CN(C(=O)c3ccccn3)C[C@@H]12)N1CCCC1.O=C(O)C(F)(F)F`, the “Percent Effect” value is 106.7%. On to `Cc1ccc(Cl)cc1S(=O)(=O)NCc1cnc(N(C)C)n1C`, for which the “Percent Effect” value is -1.472%.

`O=C1CC(N(C(=O)c2ccc(Oc3ccccc3)cc2)C2CC2)C(=O)N1` (centres undefined): the “Percent Effect” value amounted to -10.84%. Consider `Cc1cccc(NC(=O)CN(C)C(=O)c2scnc2C)n1`, for which the “Percent Effect” value is 117.3%. Regarding `COc1cccc(-c2cc(NCCO)nc3[nH]ccc23)n1`, the “Percent Effect” value was 17.98%. As for `O=C(c1ccncc1Cl)N1CCN(Cc2ccco2)C(CCO)C1` (centres undefined), the figure is -0.1352%. Regarding `CCN1CCN(C2CCN(Cc3ccc(Cl)s3)CC2)C1=O`, the “Percent Effect” value is -13.73%. Turning to `CCc1nc(C(=O)N2CCN(C(=O)CCc3ccccc3)CC2)c[nH]1`, the “Percent Effect” value is -3.201%. Turning to `O[C@@H]1C[C@H]2CN(CC3CCCCC3)[C@H](Cc3ccccc3)CN2C1`, the “Percent Effect” value is given as 87.27%.

Regarding `CCN(C)S(=O)(=O)N1CCCC(c2cccc(C(=O)O)c2)C1` (centres undefined), the “Percent Effect” value is 10.58%.

As to `CC(CNC(=O)c1cnc[nH]1)Oc1ccccc1Br` (centres undefined), the “Percent Effect” value came out at 110.9%. On to `O=C(NCC1CC1)C1CSCN1S(=O)(=O)c1cccc(F)c1` (centres undefined), for which the “Percent Effect” value is listed as -6.551%. As for `CC(C)N1CCC(c2nc3ccc(-c4ccnn4C)cn3n2)CC1.O=C(O)C(F)(F)F`, the “Percent Effect” value is on record as 101.4%.

In the case of `COCCN1CC[C@H](O)[C@@H]1Cc1ccccc1.O=C(O)C(F)(F)F`, the “Percent Effect” value is listed as -7.454%. Take `CC(c1ccccc1)N(C)C(=O)CN1CCCc2cc(F)cc(F)c21` (centres undefined): the “Percent Effect” value is given as -34.4%. Consider `Cc1nn(C)c(C)c1CCC(=O)N1CC(c2cccnc2)C1`, for which the “Percent Effect” value amounted to 23.02%. With `CN(CCN(C)S(=O)(=O)CC1CCOCC1)c1ccccc1`, the “Percent Effect” value is reported as -10.63%. `Cc1ccc(C(=O)N2C[C@@H]3C[C@@H](c4nnc(C5CC5)o4)O[C@@H]3C2)s1`: the “Percent Effect” value is -0.8808%. `Cc1nc(-c2cc(F)c3c(c2)CC(CN)O3)c[nH]1` (centres undefined): the “Percent Effect” value was 4.344%. As to `CO[C@H]1CC[C@H]2[C@H]1OCCN2Cc1ccc(F)cc1.O=C(O)C(F)(F)F`, the “Percent Effect” value is recorded as 91.7%.

In the case of `CCN1CCN(C(=O)C(C)N2CCN(Cc3nccn3C)CC2)CC1` (centres undefined), the “Percent Effect” value is 0.1033%. `Cn1ccnc1COc1ccc(CSc2nnnn2C2CC2)cc1`: the “Percent Effect” value is -14.27%. As for `O=c1ccc(-n2ccnc2)nn1CCNS(=O)(=O)c1ccc(Cl)s1`, the figure is 9.208%; as for `CC(=O)NCc1ccc(C(=O)N2CCCC2c2cnn(C)c2)cc1` (centres undefined), 89.24%.

With `Cc1cccc(CN2CCc3ncnc(N4CCCC4)c3CC2)n1.O=C(O)C(F)(F)F`, the “Percent Effect” value is on record as 88.17%.

As for `c1cnnc(N2CCCC2CNCc2noc(C3CC3)n2)c1` (centres undefined), the “Percent Effect” value was found to be 124.8%.

In the case of `Cc1cnc(-c2nc(C3CCCN(Cc4cccs4)C3)no2)cn1` (centres undefined), the “Percent Effect” value stood at 85.43%. The result for `CCn1cnnc1CNC(=O)N(C)Cc1c(F)cccc1Cl` reads -9.877%; that for `CNC(=O)COc1ccc(CNCc2ccc(F)cc2F)cc1`, -7.839%; that for `N#Cc1cccnc1NCCNC(=O)N1CCCSCC1`, -6.239%. With `N#Cc1cccnc1N1CCCN(C(=O)CCc2cccs2)CC1`, the “Percent Effect” value is listed as -1.405%. For `O=C(O)C(F)(F)F.c1ccc(CN2Cc3[nH]nc(COCC4CC4)c3C2)nc1`, the “Percent Effect” value was -4.447%.

Consider `Cc1ccccc1C1CCN(CCNC(=O)CS(C)(=O)=O)C1` (centres undefined), for which the “Percent Effect” value worked out at -1.802%. In the case of `O=C(CN1CCCC1c1nc(-c2ccccc2)no1)N1CCOCC1` (centres undefined), the “Percent Effect” value is given as 6.777%. Turning to `O=C(c1ccc2[nH]c(=O)[nH]c2c1)N1CCC(Nc2cccnn2)CC1`, the “Percent Effect” value came to 102.4%.

On to `O=C1CC2(CCN(C(=O)c3ccccn3)CC2)Oc2c(Cl)cc(Cl)cc21`, for which the “Percent Effect” value was 107.9%. As for `Cc1nn(C)c(N2CCOCC2)c1CNCc1ccc(Cl)s1`, the figure is 2.748%; as for `NC(=O)c1cccc(C2CCN(c3ncccn3)CC2)n1`, 105.7%; as for `Cl.c1cc(NCc2ccncc2)nc(C2CCCNC2)c1` (centres undefined), 93.58%. As for `CCCc1c(C(=O)N2CCN(c3ncccn3)CC2)cnn1C`, the figure is -7.534%; as for `CNC(=O)CS(=O)(=O)Cc1ccc(OC)c(F)c1`, -52.3%. For the compound `O=C(c1ccsc1)N1CCN(CC(O)c2cccc(F)c2)CC1` (centres undefined), the “Percent Effect” value was 8.058%.

For the compound `COc1c(C(=O)N2CCOC(c3cccs3)C2)c(C)nn1C` (centres undefined), the “Percent Effect” value is reported as -3.946%. On to `CCc1cc(NC2CCS(=O)(=O)C2)nc(N2CCCCC2)n1` (centres undefined), for which the “Percent Effect” value was -10.03%. As to `COc1ccc(CN2CCCCC2Cn2nc(C)nc2C)cc1F` (centres undefined), the “Percent Effect” value came to 112.6%. The result for `Cc1sc(NC(=O)CN2CCCC(c3ncc[nH]3)C2)c(C)c1C` (centres undefined) reads 13.59%.

As for `CCc1nc(CN(C)C2CCN(CCc3ccccn3)C2)no1` (centres undefined), the “Percent Effect” value is given as 16.6%. As to `Cc1cc(C(=O)N2C[C@@H]3COC[C@]3(c3nnc(C)o3)C2)on1`, the “Percent Effect” value is recorded as 27.9%. With `CCn1cnnc1C1CCN(C(=O)C(OC)c2ccccc2)CC1` (centres undefined), the “Percent Effect” value was -2.664%. As for `Cc1nc2ncnn2c2ccn(-c3cccnc3O)c(=O)c12`, the figure is -8.283%.

Take `Cc1cc(C)n(CC2CN(CCOc3cccc(C#N)c3)CCO2)n1` (centres undefined): the “Percent Effect” value amounted to -7.515%.

For `Cc1noc(C2CCC3(CCN(C(=O)c4ccnnc4)CC3)O2)n1` (centres undefined), the “Percent Effect” value was 98.77%.

Take `CN(Cc1ccco1)C1CCC12CCN(C(=O)c1ccco1)CC2.O=C(O)C(F)(F)F` (centres undefined): the “Percent Effect” value worked out at -7.154%. Turning to `Cc1csc(CCNC(=O)C2CCOC2)n1` (centres undefined), the “Percent Effect” value is recorded as 0.3325%.

For the compound `Cc1cccc(OCC2CCCN(C(=O)CN(C)C3CCNCC3)C2)c1` (centres undefined), the “Percent Effect” value is -1.159%.

`CCOc1cccc(C(C)NCc2c(C)nn(C)c2N(C)C)c1` (centres undefined): the “Percent Effect” value stood at 98.21%.

For `CC(C)c1ncncc1C(=O)N1CCCN(Cc2cccs2)CC1`, the “Percent Effect” value is 14.44%. On to `CCCNC(=O)C(C)Nc1cccc(Oc2ccc(C#N)cn2)c1` (centres undefined), for which the “Percent Effect” value was -3.4%. `Cc1nc(CN2CCCC(CCNS(C)(=O)=O)C2)c[nH]1` (centres undefined): the “Percent Effect” value is -5.765%. Consider `O=S(=O)(NCC1CCOC1)N1CCc2ccccc2C1` (centres undefined), for which the “Percent Effect” value is on record as 0.4119%. As for `CCC(=O)N1CCN(C(=O)CCn2cccn2)CC1`, the figure is 5.19%. In the case of `Cc1ccc2cc(C(=O)N3CCN(C(=O)N(C)C)CC3)ccc2n1`, the “Percent Effect” value came out at 1.001%. With `CCCc1nc(C)c(C(=O)NCCN2CCOCC2)s1`, the “Percent Effect” value came out at 118.3%. Regarding `COc1ccnc(CNc2nc(C)nc3ccsc23)c1`, the “Percent Effect” value is given as -33.44%. As for `O=C(C1CCC1)N1CCN(Cc2ccccc2F)[C@H]2CS(=O)(=O)C[C@H]21`, the “Percent Effect” value came to 4.948%. Consider `Cc1ncc(C(=O)NCCNc2ncnc3sccc23)s1`, for which the “Percent Effect” value was -47.31%. Turning to `CC(C)(C)c1csc(C2CCCCN2C(=O)CCn2cncn2)n1` (centres undefined), the “Percent Effect” value is reported as -13.47%. Take `O=C(O)c1c[nH]c2cc(NS(=O)(=O)c3cccc(Cl)c3F)ccc12`: the “Percent Effect” value is -1.912%.

With `O=C(O)C(F)(F)F.O=C(O)C(F)(F)F.c1ccc(OCc2nnc3n2CCN(Cc2ccco2)C3)nc1`, the “Percent Effect” value was 6.411%. In the case of `Cc1ccc(N(C)C2CCN(C(=O)c3ccsc3)CC2)nn1`, the “Percent Effect” value was -0.5839%. Take `COCCS(=O)(=O)NC(C)c1cccc(-n2cccn2)c1` (centres undefined): the “Percent Effect” value is given as 2.381%. In the case of `Cc1noc(C)c1CNCc1nn(-c2ccccc2)c2c1CCC2`, the “Percent Effect” value came to -8.034%. Turning to `O=C(Cn1cccn1)N1CCC(Cn2cc(-c3ccsc3)nn2)CC1`, the “Percent Effect” value is reported as 4.923%.

`CCc1nccn1CCCn1ccnc1-c1[nH]cnc1C`: the “Percent Effect” value is reported as 10.91%. As for `CN(C)c1cc(CNC(=O)Nc2nncs2)ccn1`, the “Percent Effect” value amounted to 51.52%. For the compound `COc1ccc(Cc2ncc3c(n2)CN(C(=O)CN(C)C)C3)cc1`, the “Percent Effect” value is -15.7%. For `Cc1ccc(O)c(CN2CCCCC2CCN2CCOCC2)c1` (centres undefined), the “Percent Effect” value was 102.9%.

With `N#Cc1cnn(C(=O)CCCOc2ccccc2Cl)c1N`, the “Percent Effect” value was 5.085%. As for `COCCN1C[C@H]2CCN(c3ncccn3)CC[C@H]2S1(=O)=O`, the figure is -6.135%; as for `COCCOc1ncccc1CNC(=O)N1CCCCCC1`, 13.83%.

With `CN1CC=C(CCN(C)C(=O)CCc2ccccc2)CC1`, the “Percent Effect” value is reported as 90.24%. Regarding `CC(C)CCN(C(=O)c1ccc(-n2ncc(C#N)c2N)cc1)C1CC1`, the “Percent Effect” value is on record as 92.49%.

As to `CC(C)(C)c1cc(CN2CC[C@@H](NC(=O)c3cccnc3)[C@H](O)C2)n[nH]1`, the “Percent Effect” value was -14.75%.

Turning to `Cc1nn(C)c2ncc(NC(=O)N(C)Cc3cc(Cl)cn3C)cc12`, the “Percent Effect” value is -3.854%. As to `CC(Nc1nc2c(cnn2C)c(=O)[nH]1)c1ccccn1` (centres undefined), the “Percent Effect” value is -0.01009%. Regarding `CC(NCCCc1cnn(C)c1)c1ccc(Cl)s1` (centres undefined), the “Percent Effect” value is on record as 3.726%. Consider `CCCNC(=O)Cn1cc(C#N)c(=O)c2cc(Br)ccc21`, for which the “Percent Effect” value was determined as -9.356%. The result for `CCN(CCn1cccn1)Cc1nc(-c2ccc(C)o2)oc1C` reads 17.65%; that for `CCC(CC)N1CCC(c2[nH]ncc2S(C)(=O)=O)C1` (centres undefined), 101.4%.

Consider `CCOc1ccc(C#N)cc1NCC(=O)OC`, for which the “Percent Effect” value is on record as 115.5%. As for `COCCN1CCN(Cc2c(C3CCNCC3)[nH]c3ncccc23)CC1.Cl`, the figure is 66.52%; as for `Cc1c2ncn(CC(=O)NC(C)C)c(=O)c2nn1C`, -0.5924%; as for `Cc1n[nH]c(C)c1NC(=O)CN(CC(O)c1ccc(F)cc1)C1CC1` (centres undefined), -1.217%. Consider `Cc1ccc(CNC[C@H]2Cn3cc(-c4ccccc4)nc3CO2)cc1`, for which the “Percent Effect” value is on record as -14.25%.

Turning to `Cc1cnn(CC2CCCN2C(=O)CCc2c(C)nn(C)c2C)c1` (centres undefined), the “Percent Effect” value came out at 103.1%. Take `CC(=O)Nc1ccc(CNCc2cccnc2N(C)C)cc1`: the “Percent Effect” value is listed as 96.06%. In the case of `Cc1[nH]/c(=N\C(=O)c2csc(NCC(C)C)n2)sc1C`, the “Percent Effect” value was 1.657%.
